The source of these data is PubChem BioAssay AID743019 (Broad Institute, 2013).

In all, about 1,000 compounds went through this assay and about 25 (2%) were called active.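 How the source made its calls: active means rising signal whose fitted curve reaches the 0.54 level within the top valid dose, showing a melting point (actives reach about 13 µM in these data); inactive means the rest, including activity in the opposite direction.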 The list is a sample of the results.

The experiment is described as follows: compound-only thermal shift signal without protein, dose response, artefact control for FGF22 binder project, biochemical, cherry-picked samples, RT-PCR instrument (AID 743019). Further: value is where the raw curve crosses a fixed level and not half-maximal. Particulars: compound-only SYPRO orange thermal shift counter-screen, no protein; at 38 µM (top of the series) unless noted.
With `COc1cc([N+](=O)[O-])ccc1NC(=O)CN1CCCC1`, the result was inactive.

Regarding `C[C@H]1CN([C@@H](C)CO)C(=O)Cc2cc(NC(=O)Cc3cn(C)c4ccccc34)ccc2O[C@@H]1CN(C)Cc1ccccc1`, the outcome was “inactive [at 42 µM]”.

For `Cc1ccc(S(=O)(=O)N(C)C[C@@H]2Oc3cc(C4=CCCC4)ccc3S(=O)(=O)N([C@@H](C)CO)C[C@@H]2C)cc1`, the outcome was “inactive [at 42 µM]”.

Take `O=C(NN1C(=O)C2C3C=CC(O3)C2C1=O)c1ccccc1` (stereo not given): the outcome was inactive.

For the compound `O=C(N[C@@H]1C=C[C@H](CC(=O)N2CCCCC2)O[C@H]1CO)c1cccc(F)c1`, the outcome was inactive.

Take `CCn1ccnc1CN(C)C(=O)c1ccc2nc(Cc3ccc(OC)cc3)oc2c1`: the outcome was inactive.

Consider `C[C@@H]1CN([C@@H](C)CO)S(=O)(=O)c2ccc(-c3ccncc3)cc2O[C@@H]1CN(C)C(=O)Nc1ccc(F)cc1`, for which the result was inactive.

Regarding `O=C(N/N=C/c1ccc([N+](=O)[O-])cc1)c1c[nH]c2ccccc12`, the result was inactive.

For `COc1ccccc1NC(=O)N1[C@H](C#N)[C@H](c2ccccc2)[C@H]1CO`, the outcome is “inactive [at 42 µM]”.

For `O=C(NCCc1c[nH]c2ccccc12)C(=O)NCC1CCCO1` (stereo not given), the result was inactive.

As to `O=C(c1ccccc1F)N1CC(=O)N2[C@H](C1)[C@H](c1ccc(-c3ccc(F)cc3)cc1)[C@@H]2CO`, the outcome is “inactive [at 42 µM]”.

Take `CS(=O)(=O)c1ccc2nc(NC(=O)c3ccc(Cl)nc3)sc2c1`: the outcome was inactive.

`OC[C@H]1[C@H](c2ccc(-c3cccnc3)cc2)[C@H]2CN(Cc3ccccn3)CCCCN21`: the result was inactive.

In the case of `O=C(Nc1ccccc1F)N1[C@H](CO)[C@H]2c3ccccc3NC[C@H]21`, the outcome is “inactive [at 42 µM]”.

`NS(=O)(=O)c1cccc(NC(=O)COC(=O)c2cc([N+](=O)[O-])ccc2N2CCCC2)c1`: the result was inactive.

As to `Cc1ccc(NC(=O)Nc2cccnc2)cc1`, the result was inactive.

For the compound `O=C(N/N=C/c1ccc(Cl)c(Cl)c1)c1ccc2nc[nH]c2c1`, the result was inactive.

Turning to `Cc1ccc(S(=O)(=O)Nc2nc3ccccc3s2)cc1[N+](=O)[O-]`, the result was inactive.

As for `O=C(Nc1nnc(-c2ccccc2F)s1)c1ccccc1F`, the outcome was inactive.

Consider `O=C(C[C@H]1CC[C@H]2[C@@H](COC[C@H](O)CN2S(=O)(=O)c2cccc(Cl)c2)O1)Nc1ccccc1`, for which the outcome is “inactive [at 42 µM]”.

Regarding `COCCN(C(=O)C(C)C)c1nnc(-c2ccc(C(C)(C)C)cc2)s1`, the outcome was inactive.

On to `C[C@H]1CN([C@@H](C)CO)S(=O)(=O)c2ccc(C3=CCCC3)cc2O[C@H]1CN(C)C(=O)Nc1ccc2c(c1)OCO2`, for which the outcome is “inactive [at 42 µM]”.

With `COc1ccc(-c2cc(=O)oc3cc(OCC(=O)N[C@@H](Cc4c[nH]c5ccccc45)C(=O)O)ccc23)cc1`, the result was inactive.

`O=S(=O)(ON(c1ccccc1)S(=O)(=O)c1ccccc1)c1ccccc1`: the result was inactive.

Turning to `O=C(Cc1cccnc1)N[C@H]1CC[C@H](CCn2cc(-c3ccccc3F)nn2)O[C@H]1CO`, the result was inactive.

Consider `CC(=O)Nc1ccc(S(=O)(=O)N(CCc2ccccc2)CC(=O)N/N=C/c2ccc(C(=O)O)cc2)cc1`, for which the outcome was inactive.

Take `CCCOc1ccc(NC(=O)CC2C(=O)N(C)C(=S)N2Cc2ccc3c(c2)OCO3)cc1` (stereo not given): the result was inactive.

Take `CC(C)NC(=O)N1C[C@@H]2[C@H](c3ccccc31)[C@H](CO)N2C(=O)c1ccccn1`: the outcome was “inactive [at 42 µM]”.

Take `O=C(N/N=C/c1ccc(OCc2ccccc2)cc1)c1ccc(O)cc1`: the outcome was inactive.

`C[C@@H]1CCCCO[C@@H](CN(C)Cc2ccncc2)[C@H](C)CN([C@H](C)CO)C(=O)c2cc(NC(=O)Cc3ccccc3)ccc2O1`: the outcome was inactive.

Regarding `Cc1cccc(S(=O)(=O)N2C[C@@H](O)COC[C@H]3O[C@H](CC(=O)Nc4ccc(-c5ccccc5)cc4)CC[C@@H]32)c1`, the outcome is “inactive [at 42 µM]”.

For the compound `CN1C(=O)c2cccc3c(N)ccc(c23)C1=O`, the outcome was inactive.

As to `CN1C(=O)c2cc(NC(=O)c3cccc(F)c3)ccc2OC[C@@H]2O[C@H](CC(=O)N3CCc4ccccc4C3)CC[C@@H]21`, the outcome was inactive.

For the compound `COc1ccccc1C(=O)NNC(=O)c1ccc(NC(=O)c2ccccc2)cc1`, the outcome was inactive.

In the case of `C[C@@H]1CN([C@H](C)CO)S(=O)(=O)c2ccc(-c3ccncc3)cc2O[C@@H]1CN(C)C(=O)Nc1ccc(C(F)(F)F)cc1`, the outcome was inactive.

For `Cc1c(CCO)sc[n+]1CC(=O)OC12CC3CC(CC(C3)C1)C2`, the outcome was inactive.

With `COc1ccc(-c2ccc([C@H]3[C@H]4CN(C(=O)c5ccc6c(c5)OCO6)CCCCN4[C@H]3CO)cc2)cc1`, the outcome was “inactive [at 42 µM]”.

As to `CC(=O)N1c2ccc(S(=O)(=O)N3CCC(C(=O)NCc4ccc(F)cc4)CC3)cc2CC1C` (stereo not given), the result was inactive.

On to `CC(C)NC(=O)N(C)C[C@@H]1Oc2c(NC(=O)c3nc4ccccc4s3)cccc2C(=O)N([C@H](C)CO)C[C@H]1C`, for which the outcome was “inactive [at 42 µM]”.

`CCCCN1CC(N2CCN(Cc3cccc(C)c3)CC2)CS1(=O)=O` (stereo not given): the result was inactive.

With `Cc1ccc(NC(=O)O/N=C/c2cccc([N+](=O)[O-])c2)cc1`, the result was inactive.

`CC(=O)NC[C@@H]1[C@@H](c2ccccc2)[C@@H](CO)N1C(=O)Cc1cccnc1`: the outcome is “inactive [at 42 µM]”.

For `O=C(COc1ccc([N+](=O)[O-])cc1)Nc1cccc(C(=O)Nc2ccccc2C(=O)O)c1`, the result was inactive.

In the case of `CC(C)(C)N1C(=O)c2c(C(=O)OCc3ccccc3)[nH]c(-c3ccccc3)c2C1=O`, the outcome was inactive.

For the compound `COc1cc(NC(=O)c2ccc3c(c2)OCO3)ccc1NC(=O)c1cccs1`, the outcome was inactive.

Turning to `O=C(C[C@H]1C[C@@H]2c3cc(NC(=O)Nc4ccc(C(F)(F)F)cc4)ccc3O[C@@H]2[C@@H](CO)O1)NCC1CC1`, the outcome was “inactive [at 10 µM]”.

Regarding `CNC[C@@H]1Oc2ccc(NC(=O)C3CCCCC3)cc2C(=O)N([C@@H](C)CO)C[C@H]1C`, the result was inactive.

Turning to `COCC(=O)Nc1ccc2c(c1)OC[C@H](C)N(C)C[C@@H](C)[C@@H](OC)CN(C)C2=O`, the outcome was “inactive [at 42 µM]”.

For `O=C(N/N=C/c1c[nH]c2ccccc12)c1cc2ccccc2o1`, the outcome was inactive.

Turning to `Cc1ccc(S(=O)(=O)NCCC(=O)Nc2ccc(C)c(Cl)c2)cc1C`, the outcome was inactive.
